From PubChem
Only some compounds are listed: those with a hit (about 12% of all), similar ones and a draw of the others.
Sfp PPTase inh – qHTS Assay for Inhibitors of Bacillus subtilis Sfp phosphopantetheinyl transferase (PPTase); 4'-phosphopantetheinyl transferase ffp (Bacillus subtilis), Q9F4F7; Biochemical Sfp PPTase activity, qHTS; Potency, µM, without a hit: largest response in the series, negative = inhibition, hits mostly inhibitors; 310,000 compounds, 3.5% hits;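 further: the enzyme is Sfp with the accession as filed and its product quenches rhodamine fluorescence; 0% = enzyme reaction without inhibitor and -100% = no enzyme wells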
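Reaction rates are the 30-min fluorescence difference (ex 525, em 598 nm) in wells containing 15 nM Sfp, 5 uM rhodamine-CoA and 12.5 uM BHQ-2-YbbR at pH 7.6 with 10 mM MgCl2.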
JMJD2A Tudor inh – qHTS Assay for Inhibitors of JMJD2A-Tudor Domain | AlphaScreen JMJD2A-Tudor / H3K4me3 peptide binding | 390,000 compounds, 4.4% hits | Lysine-specific demethylase 4A (Homo sapiens), O75164 | Potency, µM (highest dose often 114 µM), without a hit: top-dose activity change, negative = inhibition, actives largely listed as inhibitors | AID 504339, 2011; further: on the % scale 0 is the no-effect control and ±100 the full control effect; nearly all actives have a fitted effect of over 50% in size
BAZ2B block – qHTS Assay for Inhibitors of BAZ2B. 360,000 compounds, 4.4% hits. AlphaScreen BAZ2B-H3K14Ac peptide displacement. Potency, µM (top dose mostly 114 µM), inactives show at the highest dose activity change, negative = inhibition, usual class: inhibitors. Bromodomain adjacent to zinc finger domain protein 2B (Homo sapiens), Q9UIF8. AID 504333, 2011; further: on the % scale 0 is the no-effect control and ±100 the full control effect; nearly all actives have a fitted effect of over 60% in size
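BAZ2B 50 nM plus b-H3(5-23)K14Ac 50 nM, PBS pH 7.4/0.01% Tween-20, 30 min RT; compound added (max 110 uM), 30 min RT; streptavidin donor/Ni-chelate acceptor beads 10 ug/mL final, 20 min dark; AlphaScreen read.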
HP1b binding inh – HTS for Inhibitors of HP1-beta Chromodomain Interactions with Methylated Histone Tails; Chromobox protein homolog 1 (Homo sapiens), P83916; AlphaScreen HP1-beta / biotin-H3K9me3 peptide binding; Potency, µM (series often up to 114 µM), for inactives: top-dose activity change, negative = inhibition, most hits filed as inhibitors; 390,000 compounds, 0.56% hits; AID 540317, 2011; further: nearly all actives have a fitted effect of over 70% in size
Target sequence (P83916 whole entry, looked up): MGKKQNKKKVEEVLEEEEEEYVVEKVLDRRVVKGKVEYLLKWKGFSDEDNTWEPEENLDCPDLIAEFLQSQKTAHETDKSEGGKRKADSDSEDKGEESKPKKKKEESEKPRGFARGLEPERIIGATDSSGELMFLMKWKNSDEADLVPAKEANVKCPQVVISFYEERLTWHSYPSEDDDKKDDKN
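HP1-beta protein (50 nM final) preincubated 30 min at room temperature with biotinylated H3(1-18)K9me3 peptide (50 nM) in PBS pH 7.4, 0.01% Tween-20, then compound added for 30 min. AlphaScreen streptavidin donor/nickel chelate acceptor beads (10 ug/mL final), 30 min dark, luminescence read.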
G9a inh-1 – qHTS Assay for Inhibitors of Histone Lysine Methyltransferase G9a. 350,000 compounds, 8.8% hits. G9a H3K9 monomethylation, AlphaScreen, 2 h. Histone-lysine N-methyltransferase EHMT2 (Homo sapiens), Q96KQ7. Potency, µM (titrated, usually from 102 µM), for the others: at the highest dose activity, negative = inhibition, most hits filed as inhibitors. AID 504332, 2011; further: on the % scale 0 is the no-effect control and ±100 the full control effect; nearly all actives have a fitted effect of over 75% in size
Target sequence (Q96KQ7 913-1193 limits assumed): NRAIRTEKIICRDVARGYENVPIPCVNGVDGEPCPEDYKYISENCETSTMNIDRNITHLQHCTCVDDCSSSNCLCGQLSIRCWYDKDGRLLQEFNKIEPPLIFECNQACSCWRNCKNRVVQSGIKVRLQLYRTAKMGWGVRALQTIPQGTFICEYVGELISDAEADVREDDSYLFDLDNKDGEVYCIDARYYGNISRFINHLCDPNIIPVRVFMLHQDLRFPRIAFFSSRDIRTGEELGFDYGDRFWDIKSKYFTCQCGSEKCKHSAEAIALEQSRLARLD
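Enzyme 20 nM + cpd, 15 min RT; add b-H3K9 pep 500 nM / SAM 20 uM; 2 h RT; anti-H3K9me1 Ab 0.5 ug/mL + SA donor / anti-rabbit acceptor beads 20 ug/mL each, 10 min; AlphaScreen read.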
L3MBTL1 block – qHTS Assay for the Inhibitors of L3MBTL1. AlphaScreen L3MBTL1–H3K9me1 peptide binding. Potency, µM (top dose mostly 57.1 µM), without a hit: at the highest dose activity, negative = inhibition, most hits filed as inhibitors. 230,000 compounds, 0.66% hits. AID 485360, 2010; further: on the % scale 0 is the no-effect control and ±100 the full control effect; nearly all actives have a fitted effect of over 60% in size
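First, the protein-peptide complex forms for 30 min at room temperature (L3MBTL1 50 nM, biotinylated H3K9me1 peptide 75 nM). Next, compounds are pin-transferred and incubated 30 min. Finally, AlphaScreen beads are added and read after 30 min.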
G9a inh-2 – qHTS Assay for Inhibitors of Histone Lysine Methyltransferase G9a: Hit Confirmation; shares compounds with JMJD2A Tudor inh; G9a H3K9 monomethylation, AlphaScreen, 2 h; Potency, µM, most hits filed as inhibitors; 370 compounds, 89% hits; further: nearly all actives have a fitted effect of over 65% in size
Numbers without * were called inactive; ? = inconclusive; nt = not tested or not shown; [ ] = dose if it differs, or a comment. The call rests on the fitted dose curve; in most records, active means well fitted curve in the direction sought with a large enough effect; inconclusive means small, poorly fitted or top-dose-only effect, or another doubt; inactive means no such curve, though single readings can be large; an effect the other way counts as inactive or inconclusive. Potency means the concentration at half of the fitted maximal effect.

SMILES	Sfp PPTase inh	JMJD2A Tudor inh	BAZ2B block	HP1b binding inh	G9a inh-1	L3MBTL1 block	G9a inh-2
CC(C)Oc1ccc(CNC(=O)c2ccc(CN3CC(=O)N4CCCCC4C3=O)cc2)cc1 (stereo not drawn)	nt	-21%	0%	50%	2%[59 µM]	nt	nt
COc1ccc(-c2cc3nc(C)c(CCC(=O)N4CCN(c5cccc(Cl)c5)CC4)c(C)n3n2)c(OC)c1	nt	-23%	?	28%	?	nt	nt
COc1ccc(C(C(O)C(=O)c2c[nH]c3ccccc23)N2CCN(c3ccc(OC)cc3)CC2)cc1 (stereo not drawn)	-11%	?	61%	?	?	nt	5.6*
Cc1ccc(C2N3CC4([N+](=O)[O-])CN2CC([N+](=O)[O-])(C3)C4(C)C)cc1 (stereo not drawn)	0%	-9%	4%	35%	0%[59 µM]	-4%	nt
CCCNC(=O)c1ccc2c(=O)n3c(-c4ccc(C)cc4)csc3nc2c1	?	22µM*	7.1µM*	-25%	?	nt	0.56*
Cc1ccc(-c2nc3scc(CCNC(=O)Cc4ccc(Cl)cc4)n3n2)cc1	nt	-2%	5%	30%[57 µM]	9%[59 µM]	nt	nt
Oc1ccc(NCc2ccc(OCc3ccccc3)cc2)cc1	56µM*	56µM*	40µM*	?	7.9µM*	nt	1.3*
Cc1cc(C)cc(NC(c2cccc(Cl)c2)c2nnc(-c3ccccc3)o2)c1 (stereo not drawn)	nt	-30%	-28%	13%	-7%[59 µM]	nt	nt
CCOC(=O)C1CCN(C(=O)Cc2cccc3ccccc23)CC1	3%	2%	12%	24%	?	-3%	18*
CCC(C)[C@H](NC(=O)NCCC1=CCCCC1)C(=O)OC (stereo partly drawn)	3%	-7%	-2%	0%	?	9%	nt
CCNc1ncc2nc(-c3ccc(Cl)cc3)c(=O)n(C[C@H]3CCCO3)c2n1	4%	nt	nt	nt	9%[0.501 µM]	nt	nt
Cc1ccc(C(C)(C)C)cc1S(=O)(=O)N1CCC(C(=O)N2CCN(c3ccc(O)cc3)CC2)CC1	nt	-35%	10%	?	0.79µM*	-37%	1.4*
C/C(CCN1CCCCc2nc(C)c(C)cc21)=N\O[C@@H](C)c1cc(-c2c(C)cc(C)cc2C)no1	0%	nt	nt	nt	nt	nt	nt
COc1cccc(C(=O)Nc2ccc(N(C)C)cc2)c1OC	1%	56µM*	50µM*	?	?	nt	7.1*
O=C(Nc1ccc2nn(-c3ccc(F)cc3)nc2c1)c1cccc2c(Cl)cccc12	nt	-7%	-15%	22%	-19%[59 µM]	nt	nt
CCCN1CNc2c(c(=O)[nH]c(=S)n2CCc2ccc(OC)cc2)C1	nt	-20%	nt	26%	nt	nt	nt
COc1ccc(C(=O)N2c3ccccc3C=CC2C#N)cc1 (stereo not drawn)	3%	-18%	-7%	8%	-1%[59 µM]	2%	nt
